Results taken from PubChem BioAssay (EPA / NIEHS).
Results filed as inconclusive are left out. Calls of active or inactive are those of the source. The calls were made as follows: active = hit-call score of the fitted dose curve at least 0.9, where 1 is the maximum; inconclusive = response in the unintended direction; inactive = score below 0.9.

What follows are compounds tested against Nucleoli Translocation, AR (gene 367) (UniProt P10275) (assay: UPITT_HCI_U2OS_AR_TIF2_Nucleoli_Agonist: University of Pittsburgh U2OS Androgen Receptor-Transcriptional Intermediary Factor 2 (AR-TIF2) Agonism High Content Imaging Assay for Nucleoli Translocation (AID 2283998)).
Nucleoli Translocation, AR (gene 367), sequence (P10275 whole entry, looked up, the tested form may be a part): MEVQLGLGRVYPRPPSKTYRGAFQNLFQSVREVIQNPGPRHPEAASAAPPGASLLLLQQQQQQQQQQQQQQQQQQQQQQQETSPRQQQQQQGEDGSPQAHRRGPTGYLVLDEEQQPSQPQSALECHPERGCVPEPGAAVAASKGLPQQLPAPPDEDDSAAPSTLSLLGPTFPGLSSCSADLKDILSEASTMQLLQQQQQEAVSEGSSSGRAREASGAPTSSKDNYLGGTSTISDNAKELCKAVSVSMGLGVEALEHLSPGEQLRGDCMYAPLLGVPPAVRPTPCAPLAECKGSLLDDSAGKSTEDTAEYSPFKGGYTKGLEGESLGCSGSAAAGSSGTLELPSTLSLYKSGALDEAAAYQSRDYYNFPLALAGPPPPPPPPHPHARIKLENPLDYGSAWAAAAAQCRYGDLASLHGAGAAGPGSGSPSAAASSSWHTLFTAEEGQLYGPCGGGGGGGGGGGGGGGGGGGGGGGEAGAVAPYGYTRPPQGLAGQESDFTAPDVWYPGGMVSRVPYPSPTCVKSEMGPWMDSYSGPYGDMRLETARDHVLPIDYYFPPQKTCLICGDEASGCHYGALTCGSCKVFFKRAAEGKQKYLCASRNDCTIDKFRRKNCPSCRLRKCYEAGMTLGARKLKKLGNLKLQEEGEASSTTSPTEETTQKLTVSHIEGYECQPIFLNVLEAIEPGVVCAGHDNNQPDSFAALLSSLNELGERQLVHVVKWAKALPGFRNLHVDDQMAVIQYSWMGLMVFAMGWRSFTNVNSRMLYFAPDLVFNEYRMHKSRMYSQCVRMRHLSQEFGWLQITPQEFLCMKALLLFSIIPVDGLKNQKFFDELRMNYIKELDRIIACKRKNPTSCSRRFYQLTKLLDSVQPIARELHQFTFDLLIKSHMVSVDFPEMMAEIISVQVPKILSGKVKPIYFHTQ
From the text: UPITT_AR_TIF2_PPIB is a cell-based, high-content imaging assay that uses U2OS, a human osteosarcoma cell line, expressing a human androgen receptor fused to red fluorescent protein and the coactivator TIF2 fused to green fluorescent protein. UPITT_HCI_U2OS_AR_TIF2_Nucleoli_Agonist is one of four assay components measured from the UPITT_AR_TIF2_PPIB assay. It is designed to make measurements of red fluorescence localized in the nucleolar region of the cell nucleus as detected with high-content fluorescent imaging.Data from the assay component UPITT_HCI_U2OS_AR_TIF2_Nucleoli_Agonist was analyzed into 1 assay endpoint. This assay endpoint, UPITT_HCI_U2OS_AR_TIF2_Nucleoli_Agonist, was analyzed in the positive analysis fitting direction relative to DMSO as the baseline of activity. Using a type of binding reporter, measures of receptor for gain-of-signal activity can be used to understand the binding at the pathway-level as it relates to the gene AR.
Daughter plates containing 2 uL of 10 mM compounds in DMSO were prepared and replicated from the 384-well Library of Pharmacologically Active Compounds (LOPAC) master plates using the Bravo outfitted with a 384-well transfer head. Aluminum adhesive plate seals were applied with an Abgene Seal-IT 100 (Rochester, NY) plate sealer, and the plates were stored at -20 C in a Matrical MatriMinistore (Spokane, WA) automated compound storage and retrieval system. For screening, LOPAC daughter plates were withdrawn from -20C storage, thawed to ambient temperature, centrifuged 1-2 min at 50 g, and the plate seals were removed before the transfer of 98 uL of serum-free tissue culture medium (SFM) into wells using the BioTek Microflo liquid handler (BioTek, Winooski, VT) to generate a 200 uM intermediate stock concentration of library compounds (2.0% DMSO). The diluted compounds were mixed by repeated aspiration and dispensation using a 384-well P30 dispensing head on the Evolution P3 (EP3) liquid handling platform (PerkinElmer, Waltham, MA) and then 5 uL of diluted compounds was transferred to the wells of assay plates. In the LOPAC screen, compounds were individually tested at a final concentration of 20 uM (0.2% DMSO). After the diluted compounds had been transferred from the daughter plates to the primary HCS assay plates, aluminum adhesive plate seals were applied and the diluted daughter plates were stored frozen at -20C. To confirm active compounds identified in the primary screen, we withdrew the LOPAC daughter plates containing the 200 uM intermediate concentration of library compounds (2.0% DMSO) from -20C storage, thawed them to ambient temperature, centrifuged them for 1-2 min at 50 g, and removed the plate seals. A work list was generated to direct the Multiprobe Janus liquid handling platform (PerkinElmer) to cherry pick 75 uL from the wells of the diluted daughter plates that were flagged active in the primary screen and to reformat these into a 384-well plate hit confirmation daughter plate. Five microliters of primary HCS active compounds was then transferred into triplicate wells of assay plates using a 384-well P30 dispensing head on the Evolution P3 (EP3) liquid handling platform (PerkinElmer). […] Daughter plates containing 2 uL of the serially diluted compounds in DMSO were prepared and replicated from the 384-well serial dilution master plates using the Bravo outfitted with a 384-well transfer head. Aluminum adhesive plate seals were applied and plates were stored at -20C. For testing in the bioassays, daughter plates were withdrawn from -20C storage, thawed to ambient temperature, centrifuged for 1-2 min at 50 g, and the plate seals were removed before the transfer of 38 uL of SFM into wells using the BioTek Microflo liquid handler (BioTek) to generate an intermediate stock concentration of library compounds ranging from 1.95 to 500 uM (5.0% DMSO). […]

Row | SMILES | outcome | AC50
1 | NC(=O)N1C(=O)C(C(=O)c2cc(Cl)cs2)c2cc(F)c(Cl)cc21 (centres undefined) | inactive | 
2 | Cc1oc(-c2ccccc2)nc1CCOc1ccc(C[C@H](Nc2ccccc2C(=O)c2ccccc2)C(=O)O)cc1 | inactive | 
3 | CC[C@H](c1ccc(O)cc1)[C@@H](CC)c1ccc(O)cc1 |  | 50 µM (active)
4 | CCCCCCCCCCCCc1ccccc1S(=O)(=O)O |  | 90.7 µM (active)
5 | N#C[C@@H]1CC(F)(F)CN1C(=O)CNC1CC2CCC(C1)N2c1ncccn1 (some centres undefined) | inactive | 
6 | CCC(=C(c1ccc(O)cc1)c1ccc(OCCN(C)C)cc1)c1ccccc1 |  | 22.5 µM (active)
7 | CCCOc1sc(C(=O)N2CCC(c3cc(CN)ccc3F)CC2)c(C)c1Br |  | 7.93 µM (active)
8 | COCC(C)OCC(C)O (centres undefined) | inactive | 
9 | OCCC(F)(F)C(F)(F)C(F)(F)C(F)(F)C(F)(F)C(F)(F)C(F)(F)C(F)(F)F | inactive | 
10 | CC(=O)CC(C)(C)O | inactive | 
11 | O=C(/C=C/c1ccc(O)cc1)CC(=O)/C=C/c1ccc(O)cc1 | inactive | 
12 | Nc1cccc2c(N)cccc12 | inactive | 
13 | c1ccc2c(c1)ccc1ccccc12 | inactive | 
14 | Oc1cc2ccccc2c2ccccc12 | inactive | 
